The source of these data is PubChem BioAssay (NCATS).

The structures appear in SMILES notation. Values joined by “and” are separate entries in the source; they are usually repeats but may differ in a detail not shown here. Equal entries are not always repeated. Results filed as inconclusive are left out. Active and inactive are the calls of the source. Unless noted, calls follow the shape of the dose curve; as a rule, active = well fitted curve in the direction sought with a large enough effect; inconclusive = small, poorly fitted or top-dose-only effect, or another doubt; inactive = no such curve, though single readings can be large; an effect the other way counts as inactive or inconclusive.

Test [1] is described as follows: qHTS assay for small molecule antagonists of peroxisome proliferator-activated receptor delta signaling (AID 588535; active = well fitted inhibition curve with a large enough effect in the signal ratio, with a control signal flat, not every such curve was filed as active; the % refers to the signal ratio;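 as to max response: cells co-treated with a PPAR-delta agonist as stimulator during compound exposure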). The note with it: HEK293T PPARd-UAS-bla, beta-lactamase FRET ratio, 18 h; 460 nm channel. In short, it runs like this:
(§1)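 Antagonist-mode qHTS using GeneBLAzer PPAR-delta-UAS-bla HEK293T cells; compound exposure 18 hrs at 37 C over a titration. Ratiometric CCF4 fluorescence at 460/530 nm; concentration-response points fitted to the Hill equation.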

In test [2] the target is Peroxisome proliferator-activated receptor delta (Homo sapiens) (UniProt Q03181). Described as above. To be noted: HEK293T PPARd-UAS-bla, beta-lactamase FRET ratio, 18 h; series mostly up to 76.7 µM. The gist of the method: as §1
Sequence of Peroxisome proliferator-activated receptor delta (Homo sapiens) (Q03181 whole entry, looked up): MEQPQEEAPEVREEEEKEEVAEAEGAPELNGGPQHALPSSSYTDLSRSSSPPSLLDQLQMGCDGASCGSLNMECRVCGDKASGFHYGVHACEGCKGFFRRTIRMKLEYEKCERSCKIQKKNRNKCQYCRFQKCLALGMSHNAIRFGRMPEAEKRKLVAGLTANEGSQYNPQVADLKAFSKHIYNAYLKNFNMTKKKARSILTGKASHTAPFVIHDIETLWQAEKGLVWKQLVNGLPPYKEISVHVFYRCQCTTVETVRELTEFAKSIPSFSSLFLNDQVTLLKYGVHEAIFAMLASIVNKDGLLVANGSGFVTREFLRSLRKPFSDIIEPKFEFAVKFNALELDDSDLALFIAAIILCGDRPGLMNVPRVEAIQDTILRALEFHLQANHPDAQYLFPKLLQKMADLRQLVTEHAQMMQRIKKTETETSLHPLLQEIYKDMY
Test [3] addresses Vitamin D3 receptor (Homo sapiens) (UniProt P11473). The experiment in a line: qHTS assay for small molecule antagonists of vitamin D receptor signaling (AID 588541; calls by dose curve;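 also: receptor activated by calcitriol during compound treatment; % is scaled to controls: 0 for no effect and ±100 for the full control effect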). The note with it: HEK293T VDR-UAS-bla, beta-lactamase ratio, antagonist mode; series mostly up to 76.7 µM. In short, it runs like this:
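Antagonist-mode beta-lactamase reporter assay: HEK293T VDR-UAS-bla cells were exposed to titrated compound alongside 1-alpha,25-dihydroxyvitamin D3 at 3 nM final for 16 h. Values were normalized to the 50 nM agonist control and DMSO basal, with IC50 and efficacy from Hill equation fits.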

For test [4] the target is unchanged. Kind of test: qHTS assay for small molecule agonists of vitamin D receptor signaling (AID 588543; calls by dose curve;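 also: 0% = DMSO basal and 100% = reference agonist control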). To be noted: HEK293T VDR-UAS-bla, beta-lactamase ratio, 16 h; series mostly up to 76.8 µM. The gist of the method:
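Measured: β-lactamase reporter activity (CCF4, 405 nm excitation, 460/530 nm emission) in HEK293T VDR-UAS-bla cells after 16 h compound exposure at 37 °C. Normalization against 50 nM 1α,25-dihydroxyvitamin D3 and DMSO; Hill-fit EC50.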

Test [5] deals with Retinoic acid receptor RXR-alpha (Homo sapiens) (UniProt P19793). The experiment in a line: qHTS assay for small molecule agonists of retinoid X receptor alpha signaling (AID 588544; calls by dose curve;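 also: 0% = DMSO basal wells and 100% = reference agonist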). To be noted: HEK293T RXRa-UAS-bla, beta-lactamase reporter, 18 h; series mostly up to 76.7 µM.
Sequence of Retinoic acid receptor RXR-alpha (Homo sapiens) (P19793 whole entry, looked up): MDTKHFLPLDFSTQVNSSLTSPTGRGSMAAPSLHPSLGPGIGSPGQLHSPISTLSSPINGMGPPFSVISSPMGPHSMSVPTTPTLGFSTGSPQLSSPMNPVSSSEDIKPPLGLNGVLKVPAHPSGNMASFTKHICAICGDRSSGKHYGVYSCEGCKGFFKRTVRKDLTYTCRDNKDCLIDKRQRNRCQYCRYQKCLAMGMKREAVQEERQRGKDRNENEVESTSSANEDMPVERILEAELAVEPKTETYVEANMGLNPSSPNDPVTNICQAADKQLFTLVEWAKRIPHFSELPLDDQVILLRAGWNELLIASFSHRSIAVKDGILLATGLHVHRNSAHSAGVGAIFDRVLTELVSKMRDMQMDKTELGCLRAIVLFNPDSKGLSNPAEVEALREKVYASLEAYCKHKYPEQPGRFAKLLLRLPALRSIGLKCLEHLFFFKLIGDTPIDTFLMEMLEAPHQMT
Test [6] addresses Thyroid hormone receptor beta (Homo sapiens) (UniProt P10828). Kind of test: qHTS assay for small molecule agonists of thyroid hormone receptor beta signaling (AID 588545; calls by dose curve). To be noted: TR-UAS-bla GripTite HEK 293, beta-lactamase ratio, agonist mode, 18 h; series mostly up to 76.7 µM. The gist of the method: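 Agonist-mode beta-lactamase reporter assay, HEK 293 cells, 2% charcoal/dextran FBS; cells plated 4 hrs, compound 18 hrs at 37 C, CCF4 2 hrs RT. Normalized to 10 nM T3 (100%) and DMSO (0%); Hill fit gives EC50, efficacy.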

Test [7] in a line: qHTS assay for small molecule antagonists of retinoid X receptor alpha signaling (AID 588546; active = well fitted inhibition curve with a large enough effect in the signal ratio, with a control signal flat, not every such curve was filed as active; the % refers to the signal ratio;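 also: cells stimulated with 9-cis-retinoic acid as agonist; % is scaled to controls: 0 for no effect and ±100 for the full control effect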). The note with it: HEK293T RXRa-UAS-bla, beta-lactamase ratio, antagonist mode; measured here: W530 green channel, cytotoxicity proxy. In short, it runs like this:
(§2)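 Beta-lactamase reporter inhibition, read as CCF4 fluorescence ratio (ex 405, em 460/530 nm) after 2 h at RT. HEK293T UAS-bla cells, 2500/well, were stimulated with 9-cis-RA at 500 or 100 nM final alongside test compound for 18 h at 37 C.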

The target of test [8] is Retinoic acid receptor RXR-alpha (Homo sapiens) (UniProt P19793). The description is as above. The note with it: HEK293T RXRa-UAS-bla, beta-lactamase ratio, antagonist mode. The gist of the method:
as §2

Test [9] is described as follows: qHTS assay for small molecule activators of the p53 signaling pathway (AID 651743; active = well fitted activation curve with a large enough effect in the signal ratio, not every such curve was filed as active; the % refers to the signal ratio; also: % of control where 0% means no effect). The note with it: HCT-116 p53RE-bla, beta-lactamase FRET ratio, 16 h; activation: stronger effect = higher value. The gist of the method:
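A beta-lactamase reporter under p53 response element control, stably carried by HCT-116 cells, reported pathway activation. Test compounds were applied for 16 hours at 37 C, and fluorescence was measured 2 hours after adding the B/G FRET substrate.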

The nature of test [10]: qHTS assay for small molecule activators of the nuclear factor-kappa B (NF-kB) signaling pathway (AID 651749; active = well fitted activation curve with a large enough effect in the signal ratio; the % refers to the signal ratio; also: % of control where 0% means no effect). The note with it: NF-kB-bla ME-180 cells, beta-lactamase FRET ratio, 16 h; activation: stronger effect = higher value. In short, it runs like this:
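FRET-based beta-lactamase detection in ME-180 cells reports NF-kB response-element-driven transcription following overnight (16 hr) compound treatment.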

Test [11] addresses Peroxisome proliferator-activated receptor alpha (Homo sapiens) (UniProt Q07869). Kind of test: qHTS assay for small molecule agonists of the peroxisome proliferator-activated receptor alpha (PPARalpha) signaling pathway (AID 651778). Also: potency is read from the fitted curve at half-maximal effect. As to max response: % of control where 0% means no effect. The note with it: PathHunter PPARalpha complementation, chemiluminescence, 6 h; max response: stronger effect = higher value. In short, it runs like this:
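Chemiluminescence from complemented enzyme reported PPARalpha activation in cells after 6 hr of compound treatment at 37 C. The detection reagent was incubated for 60 min at room temperature, and compounds were scored as agonists.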

Test [12] can be described thus: qHTS assay for small molecule agonists of the antioxidant response element (ARE) signaling pathway measured by Nrf2-dependant transcriptional activity - cell viability counter screen (AID 720653; active = well fitted curve in the direction sought with a large enough effect in the repeat runs; an effect the other way counts as inactive or inconclusive; also: % is scaled to controls: 0 for no effect and ±100 for the full control effect). The note with it: ARE-bla HepG2 viability, CellTiter-Glo ATP luminescence, 16 h; max response: stronger effect = lower value. The gist of the method: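 Cytotoxicity counter screen: intracellular ATP quantified by CellTiter-Glo luminescence in the same ARE-bla HepG2 plates, after 16 h compound exposure and a 2 h beta-lactamase substrate step.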

Test [13] is described as follows: qHTS assay for cell viability of HEK293 cells (AID 743288). Also: % is scaled to controls: 0 for no effect and ±100 for the full control effect; nearly all actives have a fitted effect of over 50% in size. The note with it: ATP luminescence (CellTiter-Glo), 18 h; max response: stronger effect = lower value. The gist of the method: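 HEK293, 18 h, 37 C, ATP luminescence. Cells at 2,000/well were allowed at least 5 h to settle before dosing; CellTiter-Glo developed 30 min at RT.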
Test [14] can be described thus: qHTS assay for cell viability of the p53RE-bla HCT-116 cell line (AID 743292). Also: % is scaled to controls: 0 for no effect and ±100 for the full control effect; nearly all actives have a fitted effect of over 55% in size. The note with it: p53RE-bla HCT-116 viability, ATP luminescence, 16 h; series mostly up to 95 µM. The gist of the method:
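CellSensor p53RE-bla HCT-116 cells (4,000/well) pre-incubated 5 h at 37 C, then exposed to compounds in DMSO for 16 h at 37 C. Viability read as ATP content by CellTiter-Glo luminescence after 30 min at room temperature.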

Test [15] deals with Glucocorticoid receptor (Homo sapiens) (UniProt P04150). The experiment in a line: qHTS assay for small molecule agonists of glucocorticoid receptor signaling (AID 588532; active = well fitted curve in the direction sought with a large enough effect in the signal ratio, with a control signal flat; the % refers to the signal ratio;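 also: 100% = dexamethasone at 0.1 µM and 0% = DMSO only wells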). To be noted: HeLa MMTV-bla, beta-lactamase ratio, agonist, 18 h; stronger effect = higher value; percent of dexamethasone control, DMSO zero. In short, it runs like this: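 Using MMTV-bla HeLa cells in medium with 1% stripped FBS and 25 mM HEPES, compounds were titrated and incubated overnight-length (18 h). Beta-lactamase cleavage of CCF4 was quantified by dual-emission fluorescence.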
Sequence of Glucocorticoid receptor (Homo sapiens) (P04150 whole entry, looked up): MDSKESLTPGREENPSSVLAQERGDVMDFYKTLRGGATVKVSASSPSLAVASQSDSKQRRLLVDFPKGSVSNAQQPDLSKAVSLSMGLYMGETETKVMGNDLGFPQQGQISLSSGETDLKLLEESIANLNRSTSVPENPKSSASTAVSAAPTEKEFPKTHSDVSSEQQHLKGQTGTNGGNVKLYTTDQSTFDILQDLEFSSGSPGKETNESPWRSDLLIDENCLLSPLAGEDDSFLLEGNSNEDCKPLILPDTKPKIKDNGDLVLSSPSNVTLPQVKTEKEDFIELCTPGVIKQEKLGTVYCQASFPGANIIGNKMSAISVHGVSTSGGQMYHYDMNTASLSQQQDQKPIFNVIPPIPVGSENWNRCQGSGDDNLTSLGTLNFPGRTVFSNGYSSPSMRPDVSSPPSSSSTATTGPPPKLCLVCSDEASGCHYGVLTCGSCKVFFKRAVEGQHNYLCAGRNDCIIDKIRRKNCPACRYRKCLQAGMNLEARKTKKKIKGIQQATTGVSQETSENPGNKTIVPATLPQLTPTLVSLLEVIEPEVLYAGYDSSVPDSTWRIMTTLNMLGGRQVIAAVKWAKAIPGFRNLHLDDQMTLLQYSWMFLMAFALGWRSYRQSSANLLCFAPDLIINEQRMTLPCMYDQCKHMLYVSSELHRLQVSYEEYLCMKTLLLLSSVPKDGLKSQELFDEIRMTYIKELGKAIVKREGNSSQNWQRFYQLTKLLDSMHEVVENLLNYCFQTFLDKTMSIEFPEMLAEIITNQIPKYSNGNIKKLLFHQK

The target is the same in test [16]. Kind of test: qHTS assay for small molecule antagonists of glucocorticoid receptor signaling (AID 588533; active = well fitted inhibition curve with a large enough effect in the signal ratio, with a control signal flat, not every such curve was filed as active; the % refers to the signal ratio;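 also: cells stimulated with 2 nM dexamethasone as agonist; % is scaled to controls: 0 for no effect and ±100 for the full control effect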). To be noted: HeLa MMTV-bla, GRE beta-lactamase ratio, antagonist mode, 18 h; series mostly up to 76.8 µM. In short, it runs like this: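 Antagonist-mode qHTS: compound titrations added to GRE-bla HeLa cells, then dexamethasone 2 nM final; 18 h, 37 C. CCF4 FRET fluorescence normalized to dexamethasone and DMSO; IC50 from Hill fit.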

Test [17] in a line: qHTS assay for environmental chemicals that activate the Aryl hydrocarbon Receptor (AhR) signaling pathway (AID 651777). Also: % of control where 0% means no effect; nearly all actives have a fitted effect of over 15% in size. The note with it: 1A2-DRE human hepatoma cells, luciferase, 24 h; activation: stronger effect = higher value. The gist of the method: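 Human hepatoma 1A2-DRE cells stably carrying a DRE/CYP1A2 promoter–luciferase reporter, 1,200 cells/well, exposed to compound 24 hr at 37 C. Luciferase read by One-Glo luminescence after 30 min at room temperature; increased signal marks AhR activation.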

For test [18], the target named is Nuclear receptor subfamily 1 group I member 2 (Rattus norvegicus) (UniProt Q9R1A7). The experiment in a line: qHTS assay for small molecule activators of the rat pregnane X receptor (rPXR) signaling pathway (AID 651751; call rule not given here; also: 0% is about no effect). The note with it: rPXR reporter cells, luciferase (One-Glo), 24 h.
Sequence of Nuclear receptor subfamily 1 group I member 2 (Rattus norvegicus) (Q9R1A7 whole entry, looked up): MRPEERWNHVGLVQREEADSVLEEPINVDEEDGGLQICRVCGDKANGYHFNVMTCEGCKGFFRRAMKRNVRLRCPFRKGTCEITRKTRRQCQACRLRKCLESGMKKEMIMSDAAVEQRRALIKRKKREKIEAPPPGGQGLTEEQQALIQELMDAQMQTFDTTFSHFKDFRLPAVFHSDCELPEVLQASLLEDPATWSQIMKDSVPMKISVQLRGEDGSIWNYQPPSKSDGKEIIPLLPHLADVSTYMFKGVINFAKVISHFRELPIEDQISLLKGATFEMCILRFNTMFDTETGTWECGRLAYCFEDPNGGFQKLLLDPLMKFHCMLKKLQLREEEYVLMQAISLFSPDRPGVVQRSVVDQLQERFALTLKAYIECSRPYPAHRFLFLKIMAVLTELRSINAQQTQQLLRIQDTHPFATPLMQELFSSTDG
Test [19] is described as follows: qHTS assay for small molecule agonists of the antioxidant response element (ARE) signaling pathway measured by Nrf2-dependant transcriptional activity (AID 720636; active = well fitted curve in the direction sought with a large enough effect in the repeat runs; an effect the other way counts as inactive or inconclusive; also: % of control where 0% means no effect). To be noted: ARE-luc HepG2, Nrf2 luciferase reporter, 16 h; series mostly up to 92.4 µM. In short, it runs like this: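 ARE-luc HepG2 cells carrying an Nrf2-responsive luciferase reporter, in medium with 1% dialyzed FBS, exposed to compound for 16 hr at 37 C, 5% CO2. Luminescence read 30 min after ONE-Glo addition.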

The nature of test [20]: qHTS assay for small molecule activators of the human pregnane X receptor (PXR) signaling pathway (AID 720659; call rule not given here; also: 0% is about no effect). To be noted: DPX-2 HepG2 CYP3A4-luciferase, 24 h; series mostly up to 92.3 µM.

Sequence of Vitamin D3 receptor (Homo sapiens) (P11473 whole entry, looked up): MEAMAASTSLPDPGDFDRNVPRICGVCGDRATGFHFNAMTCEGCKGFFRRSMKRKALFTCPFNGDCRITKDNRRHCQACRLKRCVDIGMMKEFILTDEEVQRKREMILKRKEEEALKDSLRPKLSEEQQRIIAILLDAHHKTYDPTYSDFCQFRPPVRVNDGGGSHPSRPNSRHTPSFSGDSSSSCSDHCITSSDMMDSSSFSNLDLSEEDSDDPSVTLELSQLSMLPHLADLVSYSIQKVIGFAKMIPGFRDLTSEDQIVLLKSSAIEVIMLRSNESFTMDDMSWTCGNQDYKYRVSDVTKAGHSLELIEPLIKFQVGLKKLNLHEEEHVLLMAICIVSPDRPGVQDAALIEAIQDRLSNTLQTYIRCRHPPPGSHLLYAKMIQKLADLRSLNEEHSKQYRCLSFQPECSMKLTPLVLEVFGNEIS
Sequence of Thyroid hormone receptor beta (Homo sapiens) (P10828 whole entry, looked up): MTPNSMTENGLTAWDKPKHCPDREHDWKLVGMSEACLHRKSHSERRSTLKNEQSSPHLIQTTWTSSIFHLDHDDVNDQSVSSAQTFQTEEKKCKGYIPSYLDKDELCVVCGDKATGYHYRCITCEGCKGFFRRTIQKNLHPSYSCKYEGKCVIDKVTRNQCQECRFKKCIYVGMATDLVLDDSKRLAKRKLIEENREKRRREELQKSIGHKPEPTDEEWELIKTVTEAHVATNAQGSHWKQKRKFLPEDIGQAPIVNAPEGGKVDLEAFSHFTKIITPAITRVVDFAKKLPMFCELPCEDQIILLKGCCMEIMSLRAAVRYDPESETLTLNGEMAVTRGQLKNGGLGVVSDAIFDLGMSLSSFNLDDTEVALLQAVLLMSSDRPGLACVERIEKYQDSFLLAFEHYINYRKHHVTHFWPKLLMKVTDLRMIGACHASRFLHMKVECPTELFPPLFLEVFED
Sequence of Peroxisome proliferator-activated receptor alpha (Homo sapiens) (Q07869 whole entry, looked up): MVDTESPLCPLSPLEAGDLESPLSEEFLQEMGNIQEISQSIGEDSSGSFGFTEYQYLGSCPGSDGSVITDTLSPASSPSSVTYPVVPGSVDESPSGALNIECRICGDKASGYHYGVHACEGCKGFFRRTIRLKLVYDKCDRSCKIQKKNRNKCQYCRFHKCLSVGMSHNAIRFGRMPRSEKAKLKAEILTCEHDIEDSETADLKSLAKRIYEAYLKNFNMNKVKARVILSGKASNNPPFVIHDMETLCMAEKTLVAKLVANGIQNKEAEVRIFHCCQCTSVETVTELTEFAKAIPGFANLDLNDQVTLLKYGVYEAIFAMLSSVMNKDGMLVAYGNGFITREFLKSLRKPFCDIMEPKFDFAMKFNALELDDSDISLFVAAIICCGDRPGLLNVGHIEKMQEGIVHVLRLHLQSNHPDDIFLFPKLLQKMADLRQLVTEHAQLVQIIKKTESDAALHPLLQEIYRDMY

On to `c1ccc2c(c1)ccc1c3ccccc3ccc21`, for which the max response was 1.74% in [1]; -22.1% in test [7]; -7.12% (inactive) in test [8]; -3.59% (inactive) in [11]; -24.7% (inactive) in test [12]; -7.41% (inactive) in [13]. The Potency entry in test [2], in test [3], in [5], in [6] and in test [14] was “inactive” each time. The outcome in test [4] was inactive. Besides, the activation in test [9] was 0.403% (inactive); in test [10] it was -0.747% (inactive).

Take `O=C1NC(=O)C(Cc2ccc(OCCN3COc4ccccc4C3=O)cc2)S1` (stereo unspecified): the activation was 5.15% (inactive) in test [15], 0.726% (inactive) in test [9], 0.424% (inactive) in [10] and 13.4% (inactive) in test [17]. In addition, the Potency entry in test [16], in [6] and in test [14] was “inactive” throughout. For the same compound, the max response in test [7] is 33.2%; in [8], -11.1% (inactive); in [12], -6.38% (inactive); in [13] it was -10.2% (inactive); in test [18] it was 1.08% (inactive). Further, the Potency in [11] is 17.8 µM (active).

`CCCCC(CC)COC(=O)/C=C\C(=O)OCC(CC)CCCC` (stereo unspecified): the activation is -2.45% (inactive) in test [15], -1.03% (inactive) in test [9], 0.118% (inactive) in [10] and 0.172% (inactive) in test [17]. The Potency entry in test [16], in test [2], in test [3], in [5], in test [19] and in test [14] was “inactive” each time. Moreover, the max response in [1] is 14.1%; in test [7], -16.2%; in test [8], 1.08% (inactive); in test [11], -0.882% (inactive); in test [12], -2.59% (inactive); in test [13], -2.82% (inactive). The max response in test [18] was -1.19% (inactive). The result in test [4] and in [20] was inactive.

Turning to `COC(=O)CCSCCC(=O)OC`, the activation in [15] is 8.88% (inactive); in test [10], -0.163% (inactive). Further, the Potency entry in test [16], in test [2], in test [6], in [19] and in test [14] was “inactive” each time. For the same compound, the max response was 13.2% in test [1]; -8.85% in test [7]; -2.91% (inactive) in [8]; -1.49% (inactive) in [11]; 1.34% (inactive) in test [12]; -5.77% (inactive) in [13]. For the same compound, in [18], the max response is 0.101% (inactive). Also, in test [20], the compound was classed as inactive.

Consider `CCOc1ccc(NC(=O)OC(C)C)cc1OCC`, for which the activation in test [15] was -6.81% (inactive); in test [9] it was -0.775% (inactive); in test [10] it was -0.916% (inactive); in test [17], 2.6% (inactive). For the same compound, the Potency entry in [16], in [2], in test [3], in [6], in [19] and in [14] was “inactive” throughout. The max response in test [1] was -29.8%; in test [7] it was -3.73%; in test [8] it was -21.6% (inactive); in test [11] it was 2.76% (inactive); in test [12], -3.59% (inactive); in test [13], -5.68% (inactive). For the same compound, the max response in [18] is 10.3% (inactive). The result in [4] was inactive.

Consider `CC(C)(C)[C@H](O)[C@H](Cc1ccc(Cl)cc1)n1cncn1`, for which the activation in [15] is -0.93% (inactive); in test [9], -1.23% (inactive) and -2.31% (inactive); in [10], 1.04% (inactive) and 0.72% (inactive). Besides, the Potency result in test [16], in [2], in [3], in [5], in test [6] and in test [19] was “inactive” each time. Besides, the Potency entry in [14] is “inactive”. Besides, the max response in test [1] is 27.4%; in test [7], 9.09%; in test [8], -30.2% (inactive); in test [11], -0.299% (inactive) and 2.68% (inactive); in [12] it was -1.92% (inactive) and -9.33% (inactive); in test [13] it was -20.8% (inactive) and -24.1% (inactive). Further, in test [4], the result was inactive.
